From PubChem
A selection: hits, their analogues and other compounds. The true share with any hit is near 9.6%.
Autophagy mod – autophagy modulators in MEF cells, primary screen, imaging, high-content, MEF GFP-LC3; 0.98% of 190,000 active; MEF GFP-LC3 puncta imaging; test concentration mostly 10 µM; AID 463193, 2010; calls only at 10 µM (by protocol);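 active = percentage of spot-positive cells more than 3 SD above its plate mean, without a fluorescence outlier flag or 80% toxicity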;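 also: spot-positive cell cutoff set from DMSO-treated cells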
bCat KO growth – primary screen for growth suppressors in beta-catenin knockout HCT116 cells (colon tumor, human); HCT116 beta-catenin knockout viability, CellTiter-Glo, 60 h; hits give low values; viability, % at 10 µM; 1.5% of 140,000 active; AID 818, 2007;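 active = viability at or under a set limit, the compound median less 4 SD, cut at about 6% in these data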;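 also: 0% = Hyamine 1622 control at 20 µM and 100% = untreated cell control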
L major viab – Leishmania major promastigote growth inhibition, primary screen; Leishmania major promastigotes, resazurin fluorescence viability; inhibition, % at 10 µM; 9% of 200,000 active; in the data active = inhibition above about 50%;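 also: promastigotes grown with compound for 44 hours at 28 °C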
Insulin prom inh – inhibitors of insulin promoter-driven GFP, primary screen, imaging, TRM-6 cells (human fetal islet line), eGFP reporter, cell count | reporter expression induced with tamoxifen | inhibition, % at 2 µM | 0.9% of 130,000 active;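 active = inhibition above the mean plus 3 SD, with well images judged a real hit on visual review, cut at about 60% in these data, passing the limit was not always enough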
HCT116 PTEN-null – growth suppression of PTEN-null HCT116, primary screen, cell-based, CellTiter-Glo | HCT116 PTEN-null viability, 60 h; hits give low values | viability, % at 10 µM | 1.2% of 140,000 active | AID 827, 2007;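 active = viability at or below a set limit, 4 SD under the median of all tested compounds, cut at about 3.7% in these data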;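 also: PTEN knockout HCT116 line with beta catenin targeted HCT116 as companion control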
Insulin prom up – insulin promoter activators in MIN6 cells, imaging, high-content screening, mouse beta cells. MIN6 insulin promoter-GFP reporter; hits give high values. z-score at 5 µM. 0.3% of 190,000 active. AID 1625, 2009;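 active = z-score above 3 at 5 µM with at least 500 cells counted in the well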
Active calls of the source: *; i = inactive; u = inconclusive; x = no result given; + = active, no number.

SMILES | Autophagy mod | bCat KO growth | L major viab | Insulin prom inh | HCT116 PTEN-null | Insulin prom up
CN1CCCC(CC2Oc3ccccc3Sc3ccccc32)C1 (stereo unspecified) | i | 66 | 100* | -52 | 71 | -0.17
N#Cc1c2c(c(-n3cnc4ccccc43)n3c1nc1ccccc13)CCC2 | i | 79 | 4 | 20 | 86 | 4.8*
CC(C)N(Cc1cnn(C)c1)Cc1nc(COc2ccccc2)no1 | i | x | 2 | x | x | 0.14
CC1=NN(C(=S)Nc2ccccc2)C(c2ccccc2)C1 (stereo unspecified) | i | 81 | 15 | 7 | 105 | 0.96
Cc1ccc(S(=O)(=O)N(C)c2ccc(OCC(=O)Nc3nnc(C4CC4)s3)cc2)cc1 | i | x | 96* | x | x | -0.11
CCNC(=S)Nc1ccc(Cl)c(C(F)(F)F)c1 | i | 65 | 76* | 57 | 56 | -0.37
COc1ccc(Cl)cc1NC(=S)N1CCC(c2ccc(C)cc2)C1 (stereo unspecified) | i | x | 4 | x | x | 0.14
CC1SC(c2ccc(Cl)cc2Cl)NC1=O (stereo unspecified) | i | 90 | -1 | -340 | 95 | 0.29
Cc1noc(/C=C/c2ccco2)c1S(=O)(=O)N1CCC(C(=O)N2CCc3ccccc3C2)CC1 | i | 15 | 73* | x | 44 | -0.82
CCCCNC(=O)c1ccc2c(=O)n(CCCOCC)c(=S)[nH]c2c1 | i | 99 | 1 | 11 | 95 | 0.33
Clc1nnc(N2CCCCC2)c2ccccc12 | i | x | 17 | 41 | x | -0.04
Cc1cc(Cl)ccc1NC(=S)N1CCN(Cc2ccc3c(c2)OCO3)CC1 | i | 85 | 87* | 11 | 89 | 0.57
Cc1ccc(S(=O)(=O)N2CCOCC2)cc1C(=O)NCc1cccs1 | i | x | -1 | x | x | 0.01
Cc1cc(C(F)(F)F)nn1CC(=O)NCc1ccccc1 | i | 102 | -1 | 4 | 105 | -1.3
Cc1occc1C(=O)N=Nc1c(O)n(C)c2ccccc12 | i | 64 | 71* | -4 | 58 | -0.41
Cc1oc2c(CN3CCOCC3)c(O)ccc2c(=O)c1-c1ccc(Cl)cc1 | x | x | x | x | x | -0.17
CCCC(OC(=O)CN1C(=O)COc2ccccc21)C(=O)NC1CCCC1 (stereo unspecified) | i | 96 | -7 | x | 83 | -0.13
COc1ccc(C(=O)COc2ccc(F)cc2)c(O)c1 | x | x | x | x | x | -0.19
COc1cc(/C=C/C(=O)c2ccc(NS(=O)(=O)c3ccc(C)cc3)cc2)ccc1OC(F)F | i | 4.8* | 98* | 7 | 2.9* | -0.03
COc1c(Cl)cc(Cl)cc1C(=O)Nc1ccc(CN2CCCCC2)cc1 | i | x | 100* | -38 | x | 0.83
O=C(CSc1ccc2c(c1)OCCO2)Nc1ccc(Br)cc1 | i | 72 | 67* | 47 | 80 | 1
CC(C)NCCCCOc1ccc(Br)cc1Cl | i | x | 99* | x | x | 0.24
O=C1CC(N2CCN(Cc3ccc4c(c3)OCO4)CC2)C(=O)N1CCc1ccccc1 (stereo unspecified) | i | 66 | 87* | -79 | 72 | -1.3
NC(=O)COc1c(-c2ccccc2)oc2ccccc2c1=O | i | 97 | 1 | 21 | 85 | -1.2
CC1=CC(C)(C)N(S(=O)(=O)c2ccc(C)cc2)c2ccccc21 | i | 18 | 100* | 18 | 16 | -1.6
SMILES | Autophagy mod | bCat KO growth | L major viab | Insulin prom inh | HCT116 PTEN-null | Insulin prom up
CCOc1ccc(NC(=O)CN(c2cccc(C(F)(F)F)c2)S(C)(=O)=O)cc1 | i | 87 | 38 | 7 | 90 | -0.86
Fc1ccc(Nc2c3c(nc4ccccc24)CCC3)cc1 | i | x | 72* | x | x | -2.6
COc1ccc(NC(=O)CCCn2c(=O)c3sccc3n(Cc3ccccc3C)c2=O)cc1 | i | 81 | 89* | -60 | 95 | -0.13
CCCCOC(=O)C1=C(C)Nc2nnnn2C1c1ccc(OC)c(OC)c1OC (stereo unspecified) | i | 101 | 94* | -25 | 83 | -0.59
COc1ccc(C(=O)c2ccc(OC)c(Br)c2)cc1Br | i | 89 | -2 | x | 83 | -0.12
COc1ccccc1Nc1nc(-c2sc(NC(=O)C(C)(C)C)nc2C)cs1 | i | 93 | 100* | -16 | 98 | -2.5
CC1CC(OCC(O)CN2CCN(Cc3ccccc3)CC2)CC(C)(C)C1 (stereo unspecified) | i | 75 | 93* | x | 73 | x
Cc1cc2oc(=O)cc(Cn3ncc(Cl)c(Cl)c3=O)c2cc1Cl | + | x | 100* | x | x | u
CCOC(=O)C(=O)C1=C(N2CCOCC2)/C(=C\c2ccc(F)cc2)CC1 | i | 87 | 71* | -6 | 98 | 0.22
COc1cccc(-c2csc(N3CCN(C(=S)Nc4ccccc4OC)CC3)n2)c1 | i | 83 | 93* | x | 94 | -1.3
O=C(CC1NCCc2ccccc21)Nc1ccc(Oc2ccccc2)cc1 (stereo unspecified) | i | x | 99* | x | x | 0.11
COc1ccc(OCC(=O)NNC(=O)Cc2coc3cc(OC)ccc23)cc1 | i | 97 | -5 | x | 108 | 0.27
COc1cccc(Cn2cnc3c(NS(=O)(=O)c4ccc(Cl)cc4)c(C)c(C)cc32)c1 | i | 89 | 50* | -88 | 92 | 0.43
COc1cc(/C=N/Nc2snc(SC)c2C#N)ccc1O | i | 58 | 10 | -2 | 53 | -0.54
O=C(Cn1c(=O)oc2cc(S(=O)(=O)N3CCCC3)ccc21)Nc1cccc(C(F)(F)F)c1 | i | 84 | 100* | x | 76 | 0.39
COc1cccc(OCCNS(=O)(=O)c2cccc([N+](=O)[O-])c2)c1 | i | x | -5 | x | x | -0.02
O=C(Nc1cccc(Cl)c1Cl)C1CCN(c2ncccn2)CC1 | i | 100 | 0 | 67 | 96 | x
CN(Cc1ccccc1)C(=O)c1oc(=O)c2ccccc2c1-c1ccccc1 | i | 82 | 55* | -11 | 76 | 1.2
O=CN1CCCN(Cc2nc(Cc3ccccc3F)no2)CC1 | i | x | -10 | 67 | x | -0.3
Cc1ccc(N2C(=O)C3ON(c4ccccc4)C(c4ccncc4)C3C2=O)cc1 (stereo unspecified) | i | 100 | 41 | 31 | 98 | 0.13
COc1cccc(C(=O)Nc2cc(NC(=O)c3ccco3)ccc2OC)c1 | i | 92 | 2 | i | 81 | -0.41
COc1cccc(CN2CCN(C3CSCCSC3)CC2CCO)c1 (stereo unspecified) | i | x | -4 | x | x | 0.19
CCOc1ccccc1N(CC(=O)NC1CCCCC1)C(=O)c1nsc(Cl)c1Cl | i | x | 26 | -19 | x | x
